From the supplement of paper PMC4466140

biological target: CaNbp2; experiment: SPOT peptide array binding signal intensity (averaged, normalized) (arbitrary units (background-subtracted, floor 0; scale differs between SH3 domains)); higher = stronger binding of the SH3 domain to the peptide
Outline: (§1)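 Detection of bound protein relied on anti-GST antibody, an HRP anti-mouse secondary and luminol, with imaging and quantification in Genespotter. The bound protein was GST-fused SH3 domains from four yeast species, incubated at 10 μg/ml overnight at 4°C in TBS-based blocking buffer on cellulose membranes carrying synthetic 15-mer peptides with cysteines replaced by serines. Binding signal is normalized, background-subtracted spot intensity averaged over replicates, in arbitrary units that differ between domains.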

Binder | SPOT peptide array binding signal intensity
TPTSGPPLLPPRNTM | 21
STPQTMRQAPKRPDA | 653

biological target: CaRvs167; experiment: as above
Outline: as §1

Binder | SPOT peptide array binding signal intensity
TPTSGPPLLPPRNTM | 2460
STPQTMRQAPKRPDA | 28.8

biological target: CaRvs167-3; experiment: as above
Outline: as §1

Binder | SPOT peptide array binding signal intensity
TPTSGPPLLPPRNTM | ≤ 0
STPQTMRQAPKRPDA | 1

biological target: CaSho1; experiment: as above
Outline: as §1

Binder | SPOT peptide array binding signal intensity
TPTSGPPLLPPRNTM | 5.5
STPQTMRQAPKRPDA | 100

biological target: CaSla1-D1-D2; experiment: as above
Outline: as §1

Binder | SPOT peptide array binding signal intensity
TPTSGPPLLPPRNTM | 185
STPQTMRQAPKRPDA | 198

biological target: CaSla1-D3; experiment: as above
Outline: as §1

Binder | SPOT peptide array binding signal intensity
TPTSGPPLLPPRNTM | 23.8
STPQTMRQAPKRPDA | 225

biological target: ScAbp1; experiment: as above
Outline: as §1

Binder | SPOT peptide array binding signal intensity
TPTSGPPLLPPRNTM | ≤ 0
STPQTMRQAPKRPDA | 2.5

biological target: ScBbc1; experiment: as above
Outline: as §1

Binder | SPOT peptide array binding signal intensity
TPTSGPPLLPPRNTM | 1
STPQTMRQAPKRPDA | 49.5

biological target: ScBem1-D1; experiment: as above
Outline: as §1

Binder | SPOT peptide array binding signal intensity
TPTSGPPLLPPRNTM | ≤ 0
STPQTMRQAPKRPDA | 8.5

biological target: ScBzz1-D1; experiment: as above
Outline: as §1

Binder | SPOT peptide array binding signal intensity
TPTSGPPLLPPRNTM | 3
STPQTMRQAPKRPDA | 3

biological target: ScBzz1-D2; experiment: as above
Outline: as §1

Binder | SPOT peptide array binding signal intensity
TPTSGPPLLPPRNTM | ≤ 0
STPQTMRQAPKRPDA | 26

biological target: ScCyk3; experiment: as above
Outline: as §1

Binder | SPOT peptide array binding signal intensity
TPTSGPPLLPPRNTM | 2
STPQTMRQAPKRPDA | ≤ 0

biological target: ScFus1; experiment: as above
Outline: as §1

Binder | SPOT peptide array binding signal intensity
TPTSGPPLLPPRNTM | ≤ 0
STPQTMRQAPKRPDA | 39

biological target: ScHof1; experiment: as above
Outline: as §1

Binder | SPOT peptide array binding signal intensity
TPTSGPPLLPPRNTM | 8
STPQTMRQAPKRPDA | ≤ 0

biological target: ScHse1; experiment: as above
Outline: as §1

Binder | SPOT peptide array binding signal intensity
TPTSGPPLLPPRNTM | ≤ 0
STPQTMRQAPKRPDA | 72

biological target: ScLsb1; experiment: as above
Outline: as §1

Binder | SPOT peptide array binding signal intensity
TPTSGPPLLPPRNTM | 1070
STPQTMRQAPKRPDA | 5.5

biological target: ScLsb2; experiment: as above
Outline: as §1

Binder | SPOT peptide array binding signal intensity
TPTSGPPLLPPRNTM | 65.5
STPQTMRQAPKRPDA | 5

biological target: ScLsb3; experiment: as above
Outline: as §1

Binder | SPOT peptide array binding signal intensity
TPTSGPPLLPPRNTM | 6040
STPQTMRQAPKRPDA | 300

biological target: ScLsb4; experiment: as above
Outline: as §1

Binder | SPOT peptide array binding signal intensity
TPTSGPPLLPPRNTM | 6540
STPQTMRQAPKRPDA | 35

biological target: ScMyo3; experiment: as above
Outline: as §1

Binder | SPOT peptide array binding signal intensity
TPTSGPPLLPPRNTM | 538
STPQTMRQAPKRPDA | 196

biological target: ScMyo5; experiment: as above
Outline: as §1

Binder | SPOT peptide array binding signal intensity
TPTSGPPLLPPRNTM | 80
STPQTMRQAPKRPDA | 72.5

biological target: ScNbp2; experiment: as above
Outline: as §1

Binder | SPOT peptide array binding signal intensity
TPTSGPPLLPPRNTM | ≤ 0
STPQTMRQAPKRPDA | 2290

biological target: ScPex13; experiment: as above
Outline: as §1

Binder | SPOT peptide array binding signal intensity
TPTSGPPLLPPRNTM | 1680
STPQTMRQAPKRPDA | 339

biological target: ScRvs167; experiment: as above
Outline: as §1

Binder | SPOT peptide array binding signal intensity
TPTSGPPLLPPRNTM | 2570
STPQTMRQAPKRPDA | 39.7

biological target: ScSho1; experiment: as above
Outline: as §1

Binder | SPOT peptide array binding signal intensity
TPTSGPPLLPPRNTM | 1.5
STPQTMRQAPKRPDA | 171

biological target: ScSla1-D1-D2; experiment: as above
Outline: as §1

Binder | SPOT peptide array binding signal intensity
TPTSGPPLLPPRNTM | 268
STPQTMRQAPKRPDA | 736

biological target: ScSla1-D3; experiment: as above
Outline: as §1

Binder | SPOT peptide array binding signal intensity
TPTSGPPLLPPRNTM | 51.5
STPQTMRQAPKRPDA | 540

biological target: SpAbp1-D1; experiment: as above
Outline: as §1

Binder | SPOT peptide array binding signal intensity
TPTSGPPLLPPRNTM | 3
STPQTMRQAPKRPDA | ≤ 0

biological target: SpBbc1; experiment: as above
Outline: as §1

Binder | SPOT peptide array binding signal intensity
TPTSGPPLLPPRNTM | ≤ 0
STPQTMRQAPKRPDA | 5

biological target: SpBzz1-D1; experiment: as above
Outline: as §1

Binder | SPOT peptide array binding signal intensity
TPTSGPPLLPPRNTM | 176
STPQTMRQAPKRPDA | 116

biological target: SpBzz1-D2; experiment: as above
Outline: as §1

Binder | SPOT peptide array binding signal intensity
TPTSGPPLLPPRNTM | 1
STPQTMRQAPKRPDA | 11

biological target: SpCyk3; experiment: as above
Outline: as §1

Binder | SPOT peptide array binding signal intensity
TPTSGPPLLPPRNTM | 4.5
STPQTMRQAPKRPDA | 6

biological target: SpHof1; experiment: as above
Outline: as §1

Binder | SPOT peptide array binding signal intensity
TPTSGPPLLPPRNTM | 12.5
STPQTMRQAPKRPDA | 25

biological target: SpHof1-2; experiment: as above
Outline: as §1

Binder | SPOT peptide array binding signal intensity
TPTSGPPLLPPRNTM | 19
STPQTMRQAPKRPDA | 38.8

biological target: SpHof1-3; experiment: as above
Outline: as §1

Binder | SPOT peptide array binding signal intensity
TPTSGPPLLPPRNTM | 18.8
STPQTMRQAPKRPDA | ≤ 0

biological target: SpHse1; experiment: as above
Outline: as §1

Binder | SPOT peptide array binding signal intensity
TPTSGPPLLPPRNTM | 31.5
STPQTMRQAPKRPDA | 190

biological target: SpLsb1; experiment: as above
Outline: as §1

Binder | SPOT peptide array binding signal intensity
TPTSGPPLLPPRNTM | 1190
STPQTMRQAPKRPDA | ≤ 0

biological target: SpLsb4; experiment: as above
Outline: as §1

Binder | SPOT peptide array binding signal intensity
TPTSGPPLLPPRNTM | 6300
STPQTMRQAPKRPDA | 384

biological target: SpMyo1; experiment: as above
Outline: as §1

Binder | SPOT peptide array binding signal intensity
TPTSGPPLLPPRNTM | 156
STPQTMRQAPKRPDA | 325

biological target: SpNbp2; experiment: as above
Outline: as §1

Binder | SPOT peptide array binding signal intensity
TPTSGPPLLPPRNTM | ≤ 0
STPQTMRQAPKRPDA | 266

biological target: SpPex13; experiment: as above
Outline: as §1

Binder | SPOT peptide array binding signal intensity
TPTSGPPLLPPRNTM | 84.5
STPQTMRQAPKRPDA | 51

biological target: SpRvs167; experiment: as above
Outline: as §1

Binder | SPOT peptide array binding signal intensity
TPTSGPPLLPPRNTM | 2660
STPQTMRQAPKRPDA | 25.8

biological target: SpSla1-D1-D2; experiment: as above
Outline: as §1

Binder | SPOT peptide array binding signal intensity
TPTSGPPLLPPRNTM | 3
STPQTMRQAPKRPDA | 1.5

biological target: SpSla1-D3; experiment: as above
Outline: as §1

Binder | SPOT peptide array binding signal intensity
TPTSGPPLLPPRNTM | 4.5
STPQTMRQAPKRPDA | 182

biological target: AgAbp1; experiment: as above
Outline: as §1

Binder | SPOT peptide array binding signal intensity
STPQTMRQAPKRPDA | ≤ 0

biological target: AgBbc1; experiment: as above
Outline: as §1

Binder | SPOT peptide array binding signal intensity
STPQTMRQAPKRPDA | 206

biological target: AgBem1-D1; experiment: as above
Outline: as §1

Binder | SPOT peptide array binding signal intensity
STPQTMRQAPKRPDA | 540

biological target: AgBzz1-D1; experiment: as above
Outline: as §1

Binder | SPOT peptide array binding signal intensity
STPQTMRQAPKRPDA | 10

biological target: AgBzz1-D2; experiment: as above
Outline: as §1

Binder | SPOT peptide array binding signal intensity
STPQTMRQAPKRPDA | 20

biological target: AgCyk3; experiment: as above
Outline: as §1

Binder | SPOT peptide array binding signal intensity
STPQTMRQAPKRPDA | ≤ 0

biological target: AgFus1; experiment: as above
Outline: as §1

Binder | SPOT peptide array binding signal intensity
STPQTMRQAPKRPDA | 34.5

biological target: AgHof1; experiment: as above
Outline: as §1

Binder | SPOT peptide array binding signal intensity
STPQTMRQAPKRPDA | 10.5

biological target: AgHse1; experiment: as above
Outline: as §1

Binder | SPOT peptide array binding signal intensity
STPQTMRQAPKRPDA | 122

biological target: AgLsb1; experiment: as above
Outline: as §1

Binder | SPOT peptide array binding signal intensity
STPQTMRQAPKRPDA | 6.5

biological target: AgLsb4; experiment: as above
Outline: as §1

Binder | SPOT peptide array binding signal intensity
STPQTMRQAPKRPDA | ≤ 0

biological target: AgMyo5; experiment: as above
Outline: as §1

Binder | SPOT peptide array binding signal intensity
STPQTMRQAPKRPDA | 6

biological target: AgNbp2; experiment: as above
Outline: as §1

Binder | SPOT peptide array binding signal intensity
STPQTMRQAPKRPDA | 1030

biological target: AgRvs167; experiment: as above
Outline: as §1

Binder | SPOT peptide array binding signal intensity
STPQTMRQAPKRPDA | 0.833

biological target: AgSho1; experiment: as above
Outline: as §1

Binder | SPOT peptide array binding signal intensity
STPQTMRQAPKRPDA | 25

biological target: AgSla1-D1-D2; experiment: as above
Outline: as §1

Binder | SPOT peptide array binding signal intensity
STPQTMRQAPKRPDA | 4

biological target: AgSla1-D3; experiment: as above
Outline: as §1

Binder | SPOT peptide array binding signal intensity
STPQTMRQAPKRPDA | 0.5

biological target: CaAbp1-D1; experiment: as above
Outline: as §1

Binder | SPOT peptide array binding signal intensity
STPQTMRQAPKRPDA | ≤ 0

biological target: CaAbp1-D2; experiment: as above
Outline: as §1

Binder | SPOT peptide array binding signal intensity
STPQTMRQAPKRPDA | 13

biological target: CaBbc1; experiment: as above
Outline: as §1

Binder | SPOT peptide array binding signal intensity
STPQTMRQAPKRPDA | 1170

biological target: CaBem1-D1; experiment: as above
Outline: as §1

Binder | SPOT peptide array binding signal intensity
STPQTMRQAPKRPDA | 174

biological target: CaBzz1-D1; experiment: as above
Outline: as §1

Binder | SPOT peptide array binding signal intensity
STPQTMRQAPKRPDA | 532

biological target: CaBzz1-D2; experiment: as above
Outline: as §1

Binder | SPOT peptide array binding signal intensity
STPQTMRQAPKRPDA | 105

biological target: CaCyk3; experiment: as above
Outline: as §1

Binder | SPOT peptide array binding signal intensity
STPQTMRQAPKRPDA | 29

biological target: CaFus1; experiment: as above
Outline: as §1

Binder | SPOT peptide array binding signal intensity
STPQTMRQAPKRPDA | 202

biological target: CaHof1; experiment: as above
Outline: as §1

Binder | SPOT peptide array binding signal intensity
STPQTMRQAPKRPDA | ≤ 0

biological target: CaHse1; experiment: as above
Outline: as §1

Binder | SPOT peptide array binding signal intensity
STPQTMRQAPKRPDA | 83

biological target: CaLsb1; experiment: as above
Outline: as §1

Binder | SPOT peptide array binding signal intensity
STPQTMRQAPKRPDA | 0.5

biological target: CaLsb4; experiment: as above
Outline: as §1

Binder | SPOT peptide array binding signal intensity
STPQTMRQAPKRPDA | 283

biological target: CaMyo5; experiment: as above
Outline: as §1

Binder | SPOT peptide array binding signal intensity
STPQTMRQAPKRPDA | 88
